# Pf growth 48h: Primary qHTS for delayed death inhibitors of the malarial parasite plastid, 48 hour incubation. P. falciparum luciferase growth in erythrocytes, 48 h. Potency, µM (top dose mostly 28.7 µM), inactives show at the top dose activity change, negative = inhibition, hits mostly inhibitors. hit rate 5.9% among 310,000. AID 504832, 2011; active means well fitted inhibition curve with a large enough effect; inconclusive means small, poorly fitted or top-dose-only effect, or another doubt; inactive means no such curve, though single readings can be large or run the other way; further: potency means the concentration at half of the fitted maximal effect; on the % scale 0 is the no-effect control and ±100 the full control effect
#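 Luciferase-expressing parasites in RBCs, 2% Hct / 0.1% parasitemia final; RPMI 1640 + 0.5% Albumax; 37 C, 5% CO2, one generation; luminescence read-out, lower signal = inhibition.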
# Cycloheximide cs: Cycloheximide Counterscreen for Small Molecule Inhibitors of Shiga Toxin. cell reporter, cycloheximide protein synthesis inhibition counterscreen. max response, %. hit rate 12% among 300,000; in the data active means max response mostly above about 13%, no sharp cut-off; inactive means mostly below about 14%; further: read at 38.3 µM for the half of the compounds with a filed dose; 0% is about no effect
# SARS PLP yeast: qHTS of Yeast-based Assay for SARS-CoV PLP; S. cerevisiae expressing SARS-CoV PLpro, growth rescue; Potency, µM (doses to about 32.9 µM), for the others: top-dose activity, positive = growth rescue, most hits filed as activators; hit rate 0.19% among 330,000; further: potency means the concentration at half of the fitted maximal effect; 0% is about no effect; nearly all actives have a fitted effect of over 55% in size
# NS1 inh: qHTS Assay for Inhibitors of Influenza NS1 Protein Function; hit rate 0.4% among 270,000; Potency, µM (doses to about 46.1 µM), for the others: top-dose activity, positive = more growth; further: potency means the concentration at half of the fitted maximal effect; actives are rising curves; nearly all actives have a fitted effect of over 50% in size
#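 Read-out: OD600 growth recovery of NS1-expressing budding yeast. Cells grown overnight at 30C in -URA glucose medium, washed, resuspended and diluted 1:100 in 2% galactose assay medium, pH 6.0. Same strain lacking NS1 served as positive control.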
# Pf growth 96h: Primary qHTS for delayed death inhibitors of the malarial parasite plastid, 96 hour incubation. P. falciparum luciferase reporter growth, 96 h. Potency, µM (top dose mostly 28.7 µM), for inactives: at the highest dose activity change, negative = inhibition, most hits filed as inhibitors. hit rate 6.9% among 320,000; active means well fitted inhibition curve with a large enough effect; inconclusive means small, poorly fitted or top-dose-only effect, or another doubt; inactive means no such curve, though single readings can be large or run the other way; further: potency means the concentration at half of the fitted maximal effect; on the % scale 0 is the no-effect control and ±100 the full control effect
#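 Readout is luminescence from an integrated firefly luciferase in P. falciparum. Red cells, 2% hematocrit and 0.05% parasitemia final, were cultured with compound through two parasite generations (96 hours) at 37 C, 5% CO2.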
# Shiga inhibitor: A qHTS for Small Molecule Inhibitors of Shiga Toxin. inhibition, % at 38.7 µM. hit rate 9.2% among 290,000. Vero cells, Shiga toxin protein synthesis inhibition reporter; in the data active means inhibition mostly above about 28%, no sharp cut-off; inactive means mostly below about 43%; further: 0% is about no effect
# An asterisk follows results filed as active; i = inactive; ? = inconclusive; · = no result shown; [ ] = dose if it differs, or a comment. The list is not random: actives were taken first. Their share in the collection is about 21%. Unless noted, the call rests on the fitted dose curve.
SMILES,Pf growth 48h,Cycloheximide cs,SARS PLP yeast,NS1 inh,Pf growth 96h,Shiga inhibitor
COc1ccc(O)c(/C=N/NC(=O)c2ccc(OCc3cccc(Br)c3)cc2)c1,1.7µM*,6,-4%,2%,11%,7
CC(=O)Nc1ccc(NC(=O)CSc2nnc3ccc(-c4cccnc4)nn23)cc1,?,·,-2%,·,14%,·
Nc1c2c(=O)oc(-c3ccccc3)cc2nn1-c1ccccc1,79%,38*,-7%,-29%,148%,115*
Cc1cc(C)cc(NC(=O)c2cc(=O)c3ccccc3o2)c1,3%,9,0%,·,?,5
O=C(Nc1cccc(-c2cn3ccccc3n2)c1)c1cccs1,56%,34*,-16%,-22%,83%,61*
CCCCCCN1CC(O)=C(c2ccccc2)C1=N,-12%,6,0%,1%,·,-7
COP(=O)(CC(=O)c1ccccc1)CC(=O)c1ccccc1,-5%,-2,-1%,-2%,12%,12
C/C(Cn1nc([N+](=O)[O-])cc1C)=N\NC(=O)c1ccc(O)cc1O,-20%,30*,-7%,12%,-27%,39
COc1ccccc1OCCNC(=O)c1ccc(Br)cc1,31%,36*,-3%,-39%,?,62*
COc1ccc(CCn2c(=N)c(S(=O)(=O)c3ccccc3)cc3c(=O)n4ccccc4nc32)cc1,?,1,3%,-6%,?,-12
COc1cc(/C=N/NC(=O)/C(=C\c2ccc([N+](=O)[O-])cc2)NC(=O)c2ccccc2)cc(OC)c1O,·,-1,6%,26%,·,-13
Cc1ccc(S(=O)(=O)N2CC(O)CC2C(=O)OCC(=O)Nc2ccc([N+](=O)[O-])cc2C(F)(F)F)cc1C (stereo not given),·,·,-1%,·,·,·
CC(C)(C)C(=O)NC1(C(F)(F)F)NC(=O)N(c2ccc(F)cc2)C1=O (stereo not given),-12%,-1,-1%,0%,12µM*,21
O=C(CCc1c[nH]c2ccccc12)NCc1ccc2c(c1)OCO2,-2%,2,-1%,-3%,-1%,-11
CN(CCc1ccccn1)C(=O)CCC1CCCN(C(=O)c2ccc3c(c2)OCCO3)C1 (stereo not given),-25%,9,1%,1%,45%,23
CC(=O)c1c(C)[nH]c(C(=O)Nc2cccc(C#N)c2)c1C,?,1,1%,6%,?,52
CCc1ccc(C(=O)NNC(=O)CCN2CCN(Cc3ccccc3)CC2)cc1,2.3µM*,9,1%,-1%,38%,11
O=C1CS/C(=N/N=C2CCCC2)N1,-14%,-6,2%,·,3.3µM*,7
O=C(CN1c2cccc3cccc(c23)S1(=O)=O)NCc1ccc2c(c1)OCO2,?,-3,5%,13%,?,19
O=C(CSc1nc2ccccc2s1)N1c2ccccc2Sc2ccc(C(F)(F)F)cc21,15µM*,2,4%,13%,?,-8
CC(=O)Nc1nnc(SCc2ccc(C(=O)Nc3ccccc3F)cc2)s1,?,17,-2%,·,?,31
CCc1ccc(N(C(=O)c2ccco2)C(C(=O)NC2CCCC2)c2ccncc2)cc1 (stereo not given),-13%,15*,-3%,-7%,?,74*
COc1ccccc1NC(=S)Nc1ccccn1,4%,-1,?,-1%,-22%,13
CN(C)/C=C/C(=O)/C=C/c1ccc(Cl)cc1,28%,45*,-5%,-38%,34%,87*
Cc1ccc(CNC(=O)C2CC(c3ccc(C(F)(F)F)cc3)=NO2)o1 (stereo not given),45%,-3,-2%,-5%,62%,-2
SMILES,Pf growth 48h,Cycloheximide cs,SARS PLP yeast,NS1 inh,Pf growth 96h,Shiga inhibitor
O=[N+]([O-])c1ccc(CSc2ccccn2)cc1,·,39*,1%,2%,25%,48
COCCn1nnnc1SCC(=O)Nc1ccc2c(c1)OCO2,8%,5,1%,1%,3%,16
CN1CCN(c2ccc(NC(=S)NC(=O)c3cccc4c(Br)cccc34)cc2)CC1,?,-1,8%,12%,-35%,-3
COc1ccccc1NC(=S)N(Cc1ccco1)Cc1cc2cc(C)cc(C)c2[nH]c1=O,3.3µM*,-3,5%,7%,-17%,-5
Cc1ccc(/C=C2/C(=O)NC(=O)N(C)C2=O)cc1,7%,-2,2%,?,-21%,13
CCN(CC)C(=O)CC(c1cc(OC)c(OC)c(OC)c1)c1c(O)cc(OC)cc1OC (stereo not given),?,-3,1%,2%,?,1
Cc1cc(Cl)ccc1OCC(=O)Nc1ccncc1,0%,27*,-12%,-82%,?,·
Cc1c(NC(=O)Nc2ccc(C(C)(C)C)cc2)c(=O)n(-c2ccccc2)n1C,5%,-1,-1%,5%,4%,-10
CCN1C[C@@]2(COC)CCC(OC)[C@]34C5C[C@]6(O)[C@@H](OC)C[C@](OC(C)=O)(C([C@H](OC)C23)[C@H]14)C5[C@H]6OC(=O)c1ccc(OC)cc1 (stereo not given in full),·,21*,·,·,·,23*
CCCCOc1ccc(C2/C(=C(\O)c3ccc4c(c3)OCCO4)C(=O)C(=O)N2CCCN2CCOCC2)cc1 (stereo not given),17%,4,-7%,-3%,?,22
CCOc1ccc(S(=O)(=O)N2CCCCC2)cc1NC(=O)Cc1cccc(C(F)(F)F)c1,?,·,1%,·,9.3µM*,·
CC(C)(C[C@@]1(C)NC(=O)NC1=O)OCc1ccccc1,·,·,·,0%,·,·
COC(=O)CCCC1=CC2=CC(=O)C(C)(OC(=O)c3cccs3)C(=O)C2=CN1CCCCO (stereo not given),?,-5,-1%,-5%,13µM*,-3
O=C(Nc1ccccc1Cl)c1cccs1,64%,27*,4%,-6%,?,104*
CCCCCCCCCC[n+]1cccc(C(=O)N(CC)CC)c1,3.7µM*,-1,-16%,2%,3.7µM*,-8
O=S(=O)(c1cccc(C(F)(F)F)c1)N1CCN(c2nc(-c3cccs3)nc3cc(Cl)ccc23)CC1,·,-5,·,·,·,2
COC(=O)/C(=C\c1ccc2c(c1)c1ccccc1n2C)NC(=O)c1ccccc1,?,6,-11%,2%,1.2µM*,2
CCCCNC(=O)O[C@@H]1C[C@H]2CCC(=O)N3CC[C@@H](C1)[C@@H]23,8%,-3,-3%,-2%,-2%,-6
CC(=O)NC12CC3CC(C1)CC(C(=O)OCC(=O)c1cc(C)n(C)c1C)(C3)C2,·,·,-1%,·,·,·
O=c1c2ccccc2nc(COc2ccccc2)n1/N=C/c1ccco1,118%,35*,-7%,-56%,-6%,69*
O=C(Nc1ccccc1)c1ccc(-c2ccccc2)s1,227%,39*,-1%,·,18%,100*
C=CCNc1nc(N2CCCC2)nc2ccccc12,5.2µM*,-1,-4%,-18%,·,-7

# Screens (PubChem)
